Data on 26 molecules can be found in PubChem BioAssay AID693 (University of Pittsburgh Molecular Library Screening Center, 2007).

Among all 97,000 compounds or so, about 130 (0.13%) were called active. Rule as the data show it: active = inhibition above about 34% (passing the limit was not always enough); inactive = the rest. The entries come from a sample that favours actives as a whole.

Sequence of Serine/threonine-protein kinase PLK1 (Homo sapiens) (P53350 whole entry, looked up): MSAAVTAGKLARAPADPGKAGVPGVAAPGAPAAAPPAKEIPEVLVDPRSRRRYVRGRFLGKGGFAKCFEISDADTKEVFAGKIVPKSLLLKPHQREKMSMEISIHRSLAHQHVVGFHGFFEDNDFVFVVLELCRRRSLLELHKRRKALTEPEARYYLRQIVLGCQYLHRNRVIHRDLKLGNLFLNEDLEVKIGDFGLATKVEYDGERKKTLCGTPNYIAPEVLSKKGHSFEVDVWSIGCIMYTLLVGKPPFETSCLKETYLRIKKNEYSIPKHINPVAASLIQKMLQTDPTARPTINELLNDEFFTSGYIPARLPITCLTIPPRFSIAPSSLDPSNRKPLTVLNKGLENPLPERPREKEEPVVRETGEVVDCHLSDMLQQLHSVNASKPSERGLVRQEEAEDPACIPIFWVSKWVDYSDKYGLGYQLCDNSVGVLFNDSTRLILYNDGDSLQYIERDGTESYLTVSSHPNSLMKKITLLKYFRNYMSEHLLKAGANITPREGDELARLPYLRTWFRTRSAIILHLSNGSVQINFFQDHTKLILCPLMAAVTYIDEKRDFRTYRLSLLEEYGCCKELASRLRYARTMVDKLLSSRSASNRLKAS

The assay concerns the target Serine/threonine-protein kinase PLK1 (Homo sapiens) (UniProt P53350). As to the kind of experiment: blockers of phosphopeptide binding to Plk1 PBD – biochemical, fluorescence polarization, primary screen (AID 693). To be noted: stronger effect = higher value,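 tested at about 20 µM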.
What is called inhibition is the change of the read-out against control, counted positive when it falls. Take `O=C1CC(C(F)(F)C(F)(F)C(F)(F)C(F)(F)F)=Nc2ccccc2N1`: the inhibition was 5.5% (inactive). On to `CCC(C)n1c(-c2cc(OC)c(OC)c(OC)c2)nc2nc3ccccc3nc21` (stereo unspecified), for which the inhibition was 14.5% (inactive). To `Cc1cccc(N(C(=O)c2ccc(CN3CCOCC3)o2)C(C(=O)NC2CCCCC2)c2ccc(F)cc2)c1` (stereo unspecified) belongs 10.4% (inactive); to `COc1cc(/C=N\NC(=O)CNC(=O)c2cccc([N+](=O)[O-])c2)ccc1O`, -17.4% (inactive). Under `CC1(C)CC(CC(=O)O)C(=O)O1` (stereo unspecified) stands -18.7% (inactive); under `CCOC(=O)c1cc2n(c1C)-c1ccccc1C2=O`, -27.7% (inactive).

`COc1ccc(N2CCN(C(=O)CNC(=O)c3ccc(C(C)(C)C)cc3)CC2)cc1`: the inhibition is -1.88% (inactive). Regarding `CC(=O)NC1(c2cccc(F)c2)CCN(CC(=O)NC(C)C)CC1`, the inhibition was 15.8% (inactive). Under `Cc1nnc(SCC(=O)N/N=C/c2cn(-c3ccccc3)nc2-c2ccc(F)cc2)n1-c1ccccc1` stands -7.66% (inactive); under `CCCC(C)C(=O)Nc1ccc(NC(C)=O)cc1` (stereo unspecified), -14.8% (inactive); under `O=C(Nc1cc2c3c(c1)C1CCCC1CN3CC1CCCC21)c1ccc([N+](=O)[O-])cc1` (stereo unspecified), -24.1% (inactive).

With `O=C(c1ccco1)N1CCN(C(=O)C2CCCN(S(=O)(=O)c3cccc4nsnc34)C2)CC1` (stereo unspecified), the inhibition is -29.8% (inactive).

Regarding `CCC(=O)c1c[nH]c(C(=O)NCC2CCCO2)c1` (stereo unspecified), the inhibition is 8.77% (inactive). Turning to `CCCCCN1CC(O)=C(c2ccccc2)C1=N`, the inhibition was -1.22% (inactive). As for `CC(=O)Nc1ccccc1OC(=O)N1CCOCC1`, the inhibition was 7.14% (inactive).

Take `CCOC(=O)CNC(=O)CSc1nc2cccnc2n1CC`: the inhibition is 7.16% (inactive). Regarding `CCS(=O)(=O)Nc1ccc(C2=NN(S(=O)(=O)c3ccc(F)cc3)C(c3ccco3)C2)cc1` (stereo unspecified), the inhibition was 11% (inactive).

As to `CC(=O)c1sc(NC(=O)c2cccc3ccccc23)nc1C`, the inhibition is -23.4% (inactive). To `COc1ccc(CCN(C(=O)COc2ccccc2)c2nc(-c3ccccc3)cs2)cc1OC` belongs -9.73% (inactive); to `Brc1ccc(/C=N/N2CCN(C3c4ccccc4-c4ccccc43)CC2)s1`, -17.6% (inactive); to `COc1ccccc1-c1n[nH]c2c1[C@H](C)CC[C@H]2C(C)C`, -16.8% (inactive). To `COCCCn1c(SCc2cccc(OC)c2)nc2cc(OC)c(OC)cc2c1=N` belongs -12.2% (inactive). In the case of `Cc1cc2nnc(SCC(=O)N3CCN(c4ccccc4)CC3)n2c(N)n1`, the inhibition was -15.4% (inactive). As to `Cc1nn(C)cc1/C=C1\CCC/C(=C\c2cn(C)nc2C)C1=O`, the inhibition was -18.6% (inactive). Under `N#Cc1nc(-c2ccc(OCc3ccccc3)cc2)oc1NCCCN1CCOCC1` stands -11.4% (inactive). To `CCOc1cc2[nH]c(=S)n(CCN3CCCCC3C)c(=O)c2cc1OCC` (stereo unspecified) belongs -2% (inactive).
